Reference: PubChem BioAssay (NCATS)
Results filed as inconclusive are left out. Calls of active or inactive are those of the source. Calls follow the shape of the dose curve; as a rule, active = well fitted curve in the direction sought with a large enough effect; inconclusive = small, poorly fitted or top-dose-only effect, or another doubt; inactive = no such curve, though single readings can be large; an effect the other way counts as inactive or inconclusive.

Legend:
HEK293T [1] = experiment: qHTS assay to identify novel small-molecules to repurpose for Merkel cell carcinoma treatment (AID 1296009); details: MCC and control cell lines, CellTiter-Glo viability, 72 h; at 44.8 µM (top of the series) unless noted; also: nearly all actives have a fitted effect of over 60% in size
Summary of the method: (§1)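 72 hr, 37 degree celsius; NPC 8-pt / MIPE 11-pt dose response; compound pinned in DMSO; CellTiter-Glo, 10 min RT, luminescence; normalized to no-cell and DMSO controls.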

MCC-13 = experiment: as above; details: MCC and control cell lines, CellTiter-Glo viability, 72 h; series mostly up to 46 µM
Summary of the method: as §1

MCC-26 = experiment: as above; details: MCC and control cell lines, CellTiter-Glo viability, 72 h; series mostly up to 46 µM
Summary of the method: as §1

MKL-1 = experiment: as above; details: MCC and control cell lines, CellTiter-Glo viability, 72 h; series mostly up to 46 µM
Summary of the method: as §1

MKL-2 = experiment: as above; details: MCC and control cell lines, CellTiter-Glo viability, 72 h; series mostly up to 46 µM
Summary of the method: as §1

UISO = experiment: as above; details: MCC and control cell lines, CellTiter-Glo viability, 72 h; series mostly up to 46 µM
Summary of the method: as §1

WaGa = experiment: as above; details: MCC and control cell lines, CellTiter-Glo viability, 72 h; series mostly up to 46 µM
Summary of the method: as §1

C33A = experiment: Primary qHTS to identify gynecologic anti-cancer compounds using libraries of approved drugs and bioactive compounds (AID 1345084); details: Gynecologic cancer cell panel viability, ATPlite luminescence, 48 h; series mostly up to 57.5 µM; also: nearly all actives have a fitted effect of over 55% in size
Summary of the method: (§2)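 Luminescence from the ATPlite ATP-monitoring reagent indicates viable cell number; lower signal means cytotoxicity. Cells received compound 16 h after seeding and were exposed for 48 h across five concentrations.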

CAOV3 = experiment: as above; details: Gynecologic cancer cell panel viability, ATPlite luminescence, 48 h; series mostly up to 57.5 µM
Summary of the method: as §2

CASKI = experiment: as above; details: Gynecologic cancer cell panel viability, ATPlite luminescence, 48 h; series mostly up to 57.5 µM
Summary of the method: as §2

Es-2 = experiment: as above; details: Gynecologic cancer cell panel viability, ATPlite luminescence, 48 h; series mostly up to 57.5 µM
Summary of the method: as §2

HeLa = experiment: as above; details: Gynecologic cancer cell panel viability, ATPlite luminescence, 48 h; series mostly up to 57.5 µM
Summary of the method: as §2

Hek293T [2] = experiment: as above; details: Gynecologic cancer cell panel viability, ATPlite luminescence, 48 h, control line for the selectivity index; series mostly up to 57.5 µM
Summary of the method: as §2

JEG-3 = experiment: as above; details: Gynecologic cancer cell panel viability, ATPlite luminescence, 48 h; series mostly up to 57.5 µM
Summary of the method: as §2

OV90 = experiment: as above; details: Gynecologic cancer cell panel viability, ATPlite luminescence, 48 h; series mostly up to 57.5 µM
Summary of the method: as §2

PA-1 = experiment: as above; details: Gynecologic cancer cell panel viability, ATPlite luminescence, 48 h; series mostly up to 57.5 µM
Summary of the method: as §2

SKOV3 = experiment: as above; details: Gynecologic cancer cell panel viability, ATPlite luminescence, 48 h; series mostly up to 57.5 µM
Summary of the method: as §2

Tov-21-G = experiment: as above; details: Gynecologic cancer cell panel viability, ATPlite luminescence, 48 h; series mostly up to 57.5 µM
Summary of the method: as §2

Tov112D = experiment: as above; details: Gynecologic cancer cell panel viability, ATPlite luminescence, 48 h; series mostly up to 57.5 µM
Summary of the method: as §2

NIH3T3 = experiment: qHTS assay to identify novel small-molecules to repurpose for Merkel cell carcinoma treatment (AID 1296009); details: MCC and control cell lines, CellTiter-Glo viability, 72 h; at 44.8 µM (top of the series) unless noted; also: nearly all actives have a fitted effect of over 60% in size
Summary of the method: as §1

Measured: Potency

O=C(O)CCCc1ccccc1
not listed: NIH3T3
inactive: all other assays above

O=C(Cn1ccnc1[N+](=O)[O-])NCCO
not listed: NIH3T3
inactive: all other assays above

CC(CSC(=O)c1ccccc1)C(=O)N1C[C@@H](Sc2ccccc2)C[C@H]1C(=O)O (some centres not stated)
inactive: HEK293T [1] inactive [at 17.4 µM] | MCC-13 | MCC-26 | MKL-1 | MKL-2 | UISO | WaGa | C33A | CASKI | Es-2 | HeLa | Hek293T [2] | JEG-3 | PA-1 | Tov-21-G | Tov112D

O=C(O)Cc1cn(-c2ccccc2)nc1-c1ccc(Cl)cc1
not listed: NIH3T3
inactive: all other assays above

Cc1cc(NC(=O)C2=C(O)c3ccccc3S(=O)(=O)N2C)no1
not listed: CAOV3 | NIH3T3
inactive: all other assays above

NS(=O)(=O)c1cc(-c2nn[nH]n2)c(NCc2cccs2)cc1Cl
not listed: OV90 | SKOV3 | NIH3T3
inactive: all other assays above

CC1(C)S[C@@H]2[C@H](NC(=O)C(C(=O)O)c3ccccc3)C(=O)N2[C@H]1C(=O)O (some centres not stated)
not listed: CAOV3 | NIH3T3
inactive: all other assays above

NCc1ccc(S(N)(=O)=O)cc1
not listed: NIH3T3
inactive: all other assays above

CC(=O)Nc1ccc(OCCOCCOc2ccc(NC(C)=O)cc2)cc1
not listed: SKOV3 | NIH3T3
inactive: all other assays above

Cc1cccc(C)c1NC(=O)CC12CCCN1CCC2
not listed: NIH3T3
inactive: all other assays above

COc1ccc(-c2cc(=O)c3c(O)cc(O[C@@H]4O[C@H](CO[C@@H]5O[C@@H](C)[C@H](O)[C@@H](O)[C@H]5O)[C@@H](O)[C@H](O)[C@H]4O)cc3o2)cc1O
not listed: NIH3T3
inactive: all other assays above

CCC(C)(CN(C)C)OC(=O)c1ccccc1 (configuration not stated)
not listed: CAOV3 | NIH3T3
inactive: all other assays above

CCCCCOC(=O)Nc1nc(=O)n([C@@H]2O[C@H](C)[C@@H](O)[C@H]2O)cc1F
not listed: SKOV3 | NIH3T3
inactive: all other assays above

CC(C)C[C@@H](N)C(=O)O
inactive: HEK293T [1] inactive [at 17.4 µM] | MCC-13 | MKL-1 | MKL-2 | UISO | WaGa | C33A | CAOV3 | CASKI | Es-2 | HeLa | Hek293T [2] | JEG-3 | OV90 | PA-1 | SKOV3 | Tov-21-G | Tov112D

O=C(c1ccccc1)C(O)c1ccccc1 (configuration not stated)
not listed: HEK293T [1]
inactive: all other assays above

CC(C)c1cc2c(cc1S(=O)(=O)O)[C@@]1(C)CCC[C@@](C)(C(=O)O)[C@@H]1CC2
not listed: HEK293T [1]
inactive: all other assays above

C=CCN1C[C@H](C(=O)N(CCCN(C)C)C(=O)NCC)C[C@@H]2c3cccc4[nH]cc(c34)C[C@H]21
not listed: HEK293T [1]
inactive: all other assays above

CC1(C)S[C@@H]2[C@H](N=CN3CCCCCC3)C(=O)N2[C@H]1C(=O)O
not listed: HEK293T [1]
inactive: all other assays above

CN(C(=O)c1c(O)c2ccccc2n(C)c1=O)c1ccccc1
not listed: HEK293T [1]
inactive: all other assays above

NS(=O)(=O)c1ccc(NC(=O)CCC(=O)O)cc1
not listed: HEK293T [1]
inactive: all other assays above

O=C1C(c2[nH]c3ccccc3c2O)=Nc2ccccc21
not listed: UISO | NIH3T3
inactive: all other assays above

COC(=O)N/N=C/c1c[n+]([O-])c2ccccc2[n+]1[O-]
not listed: MCC-26 | NIH3T3
inactive: all other assays above

CC1CC(OC(=O)c2ccccc2O)CC(C)(C)C1 (configuration not stated)
not listed: MKL-2 | NIH3T3
inactive: all other assays above

COC(=O)c1ccccc1C(=O)c1ccc(OCCN2CCCCC2)cc1
not listed: MCC-26 | JEG-3 | OV90 | SKOV3 | NIH3T3
inactive: all other assays above

Cc1ccccc1N=Nc1ccc(N=Nc2c(O)ccc3ccccc23)c(C)c1
not listed: MCC-26 | UISO | NIH3T3
inactive: all other assays above

CN1CC(=O)NC1=N
not listed: MCC-26 | PA-1 | NIH3T3
inactive: all other assays above

CCOC(=O)[C@H](CCc1ccccc1)N[C@@H](C)C(=O)N1CCC[C@H]1C(=O)O
not listed: HEK293T [1]
inactive: all other assays above

O=C(O)C(S)C(S)C(=O)O (configuration not stated)
not listed: HEK293T [1]
inactive: all other assays above

Cc1cc(O)cc(C)c1Cl
not listed: MCC-26 | OV90 | NIH3T3
inactive: all other assays above
